{"source": "the supplement of paper PMC9925115", "note": "Counter-ions that a name gives are not always drawn. ± gives the uncertainty stated by the source.", "data": [{"test_system": "FLX1", "test": "cell viability z-score within plate (CellTiter-Glo), mean of 3 biological replicates; higher = higher viability relative to plate (less growth inhibition)", "details": "2 µM; time (hr): 120", "procedure": "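FLX1 fibrolamellar carcinoma cells (DNAJB1-PRKACA fusion), 600 cells/well in 384-well plates, treated with a Selleck kinase inhibitor library (L1200) at 2 uM for 5 days (120 hr); viability by CellTiter-Glo. A z-score was computed within each plate and averaged over three biological replicates.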", "values": [{"smiles": "CNC(=O)c1cccc(-c2ccc3c(N4CCOC[C@@H]4C)nc(N4CCOC[C@@H]4C)nc3n2)c1", "note": "[Vistusertib (AZD2014)]", "cell viability z-score within plate": "-0.936 ± 1.4"}, {"smiles": "CCOc1cc(N2CCC(O)CC2)ccc1Nc1ncc2c(n1)N(C)c1ccccc1C(=O)N2C", "cell viability z-score within plate": "0.413 ± 1.6"}, {"smiles": "Nc1ccc(-c2ccc3ncc4ccc(=O)n(-c5cccc(C(F)(F)F)c5)c4c3c2)cn1", "note": "[Torin 2]", "cell viability z-score within plate": "0.796 ± 0.29"}, {"smiles": "CC(C)(C)NS(=O)(=O)c1cncc(-c2cc(F)c3nc(N)nn3c2)c1", "cell viability z-score within plate": "0.16 ± 0.77"}, {"smiles": "CC(=O)Nc1nc(C)c(-c2ccc(Cl)c(S(=O)(=O)NCCO)c2)s1", "cell viability z-score within plate": "-0.0789 ± 0.1"}, {"smiles": "O=C1NC(=O)[C@@H](c2cn3c4c(cccc24)CCC3)[C@@H]1c1c[nH]c2ccccc12", "note": "[Tivantinib (ARQ 197)]", "cell viability z-score within plate": "-1.26 ± 0.51"}, {"smiles": "CCN1CCN(Cc2ccc(C(=O)Nc3ccc(C)c(Oc4ccc5c(c4)CC(=O)N5)c3)cc2C(F)(F)F)CC1", "cell viability z-score within plate": "0.226 ± 0.35"}, {"smiles": "Cc1[nH]c(/C=C2\\C(=O)Nc3ccc(S(=O)(=O)Cc4c(Cl)cccc4Cl)cc32)c(C)c1C(=O)N1CCC[C@@H]1CN1CCCC1", "cell viability z-score within plate": "0.00363 ± 0.67"}, {"smiles": "O=C(Cc1ccc(-c2ccc(OCCN3CCOCC3)cc2)cn1)NCc1ccccc1", "cell viability z-score within plate": "0.711 ± 0.45"}, {"smiles": "COc1cc(Nc2ncc(F)c(Nc3ccc4c(n3)N(COP(=O)(O)O)C(=O)C(C)(C)O4)n2)cc(OC)c1OC", "note": "[Fostamatinib (R788)]", "cell viability z-score within plate": "0.458 ± 0.74"}, {"smiles": "N#Cc1c(NC(=O)c2cccc3ccccc23)sc2c1CCCC2", "note": "[JNK Inhibitor IX]", "cell viability z-score within plate": "0.195 ± 0.75"}, {"smiles": "Cc1ccc(Nc2nccc(N(C)c3ccc4c(C)n(C)nc4c3)n2)cc1S(N)(=O)=O", "cell viability z-score within plate": "-0.43 ± 0.49"}, {"smiles": "CN1CCC(CNc2ccc3ncc(-c4cccc(OC(F)(F)F)c4)n3n2)CC1", "note": "[SGI-1776 free base]", "cell viability z-score within plate": "0.436 ± 0.2"}, {"smiles": "COc1cc(Nc2ncc3c(n2)-c2ccc(Cl)cc2C(c2c(F)cccc2OC)=NC3)ccc1C(=O)O", "note": "[Alisertib (MLN8237)]", "cell viability z-score within plate": "0.451 ± 0.63"}, {"smiles": "Cc1ccc(Nc2nccc(N(C)c3ccc4c(C)n(C)nc4c3)n2)cc1S(N)(=O)=O", "note": "[Pazopanib]", "cell viability z-score within plate": "-0.34 ± 0.86"}, {"smiles": "Fc1cc(-c2cccc3ncc(-c4cnn(C5CCNCC5)c4)nc23)cc(F)c1CN1CCOCC1", "cell viability z-score within plate": "-1.08 ± 1.1"}, {"smiles": "CNC(=O)Nc1ccc(-c2nc(N3CC4CCC(C3)O4)c3cnn(C4CCC5(CC4)OCCO5)c3n2)cc1", "cell viability z-score within plate": "0.631 ± 0.77"}, {"smiles": "CCc1cnn2c(NCc3ccc[n+]([O-])c3)cc(N3CCCC[C@H]3CCO)nc12", "cell viability z-score within plate": "0.031 ± 0.76"}, {"smiles": "N#CC(=C(/N)Sc1ccccc1N)/C(C#N)=C(\\N)Sc1ccccc1N", "cell viability z-score within plate": "-1.01 ± 0.4"}, {"smiles": "C=CC(=O)Nc1cccc(Oc2nc(Nc3ccc(N4CCN(C)CC4)cc3)ncc2Cl)c1", "cell viability z-score within plate": "-0.0359 ± 0.21"}, {"smiles": "FC(F)(F)c1ccc(/C=C/c2nc(COc3ccc(CCCCn4ccnn4)cc3)co2)cc1", "note": "[Mubritinib (TAK 165)]", "cell viability z-score within plate": "-0.952 ± 0.95"}, {"smiles": "CNC(=O)c1cc(Oc2ccc(NC(=O)Nc3ccc(Cl)c(C(F)(F)F)c3)c(F)c2)ccn1", "note": "[Regorafenib (BAY 73-4506)]", "cell viability z-score within plate": "2 ± 0.81"}, {"smiles": "N#CCNC(=O)c1ccc(-c2ccnc(Nc3ccc(N4CCOCC4)cc3)n2)cc1", "note": "[Momelotinib (CYT387)]", "cell viability z-score within plate": "-1.97 ± 1"}, {"smiles": "O=C(NOCC(O)CO)c1cc(Br)c(F)c(F)c1Nc1ccc(I)cc1F", "note": "(stereo not given)", "cell viability z-score within plate": "0.628 ± 0.22"}, {"smiles": "Nc1cccc(-c2cc3c(Oc4cccc(O)c4)ncnc3[nH]2)c1", "cell viability z-score within plate": "-0.5 ± 0.21"}, {"smiles": "CCOc1ccn(-c2ccc(F)cc2)c(=O)c1C(=O)Nc1ccc(Oc2ccnc(N)c2Cl)c(F)c1", "cell viability z-score within plate": "-0.36 ± 1.2"}, {"smiles": "Cc1[nH]c(/C=C2\\C(=O)Nc3ccc(S(=O)(=O)N(C)c4cccc(Cl)c4)cc32)c(C)c1C(=O)N1CCN(C)CC1", "cell viability z-score within plate": "-0.214 ± 0.72"}, {"smiles": "CC1(COc2ccc3c(c2)ncn3-c2ccc3cccc(N4CCC(N)CC4)c3n2)COC1", "cell viability z-score within plate": "0.0444 ± 0.77"}, {"smiles": "COc1cc(Nc2ncc(F)c(Nc3ccc4c(n3)NC(=O)C(C)(C)O4)n2)cc(OC)c1OC", "cell viability z-score within plate": "0.701 ± 0.4"}, {"smiles": "CN1CCN(S(=O)(=O)c2ccc(-c3cnc(N)c(C(=O)Nc4cccnc4)n3)cc2)CC1", "cell viability z-score within plate": "0.448 ± 0.3"}, {"smiles": "CCn1c(N)c(C(=O)NC)c(=O)c2ccc(C#CC(C)(O)COC)nc21", "note": "(stereo not given)", "cell viability z-score within plate": "-1.49 ± 1.7"}, {"smiles": "CNC(=O)c1cc(Oc2ccc(NC(=O)Nc3ccc(Cl)c(C(F)(F)F)c3)cc2)ccn1", "note": "[Sorafenib Tosylate]", "cell viability z-score within plate": "-0.335 ± 0.66"}, {"smiles": "Cc1cc(C(C)Nc2ccccc2)c2nc(N3CCOCC3)cc(=O)n2c1", "note": "(stereo not given)", "cell viability z-score within plate": "-0.144 ± 0.28"}, {"smiles": "N[C@@H]1CCCN(c2c(/C=C3\\SC(=O)NC3=O)cccc2-c2ccccc2)C1", "cell viability z-score within plate": "0.166 ± 0.49"}, {"smiles": "CO[C@H]1C[C@@H]2CC[C@@H](C)[C@@](O)(O2)C(=O)C(=O)N2CCCC[C@H]2C(=O)O[C@H]([C@H](C)C[C@@H]2CC[C@@H](O)[C@H](OC)C2)CC(=O)[C@H](C)/C=C(\\C)[C@@H](O)[C@@H](OC)C(=O)[C@H](C)C[C@H](C)/C=C/C=C/C=C/1C", "note": "[Rapamycin (Sirolimus)]", "cell viability z-score within plate": "0.422 ± 0.17"}, {"smiles": "CN1CC[C@H](c2c(O)cc(O)c3c(=O)cc(-c4ccccc4Cl)oc23)[C@H](O)C1", "note": "[Flavopiridol (Alvocidib)]", "cell viability z-score within plate": "0.251 ± 0.25"}, {"smiles": "Cn1c(=O)c(F)c(Nc2ccc(I)cc2F)c2c(=O)n(C[C@@H](O)CO)cnc21", "cell viability z-score within plate": "1.04 ± 0.62"}, {"smiles": "Nc1nccc(Oc2ccc(NC(=O)c3c[nH]cc(-c4ccc(F)cc4)c3=O)cc2F)c1Cl", "cell viability z-score within plate": "-0.37 ± 0.32"}, {"smiles": "Cc1ccc(C(=O)Nc2ccc(CN3CCN(C)CC3)c(C(F)(F)F)c2)cc1C#Cc1cnc2[nH]ncc2c1", "note": "[GZD824 Dimesylate]", "cell viability z-score within plate": "-0.246 ± 0.26"}, {"smiles": "Oc1cc(O)cc(/C=C/c2ccc(O)c(O)c2)c1", "note": "[Piceatannol]", "cell viability z-score within plate": "-0.333 ± 0.2"}]}]}
